Experimental data from PubChem BioAssay.
Activity calls are given as the source filed them.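 The calls were made as follows: active = inhibition at or above 50% relative to wild type and mutant plate controls; inactive = inhibition below 50%.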

Assay: inhibitors of Chlamydomonas gravitaxis, primary screen, whole organism, Chlamydomonas reinhardtii, WT vs cilia-less mutant, absorbance, 96-well (AID 463189);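 also: 0% = wild type cc124 cells in DMSO and 100% = ciliumless bld1 mutant cells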
Conditions: OD600 absorbance, 2 days, at 10 µM, active compounds read high

inhibition, active:
CC1(C)CCC2=C(O1)c1ccccc1C(=O)C2=O 153%

inhibition, inactive:
Cc1cc2c(cc1Cl)N(C(=O)Nc1ccnc3ccccc13)CC2 -0.614%, O=C(Cc1ccc(Cl)c(Cl)c1)OCCN1CCCC1 -10.1%, CCC(=O)c1ccc2c(c1)N(CCCN(C)C)c1ccccc1S2 46.1%, O=S(=O)(O)C1CCNCC1 1.98%, CC(N)=NCc1cccc(CN)c1 7.48%, CCSC(=N)N 4.79%, NCCc1ccc(O)c(O)c1 -0.97%, NCCSSCCN 6.01%, NC(=O)c1cnccn1 1.54%, CCCC[C@@]1(C2CCCC2)Cc2cc(OCC(=O)O)c(Cl)c(Cl)c2C1=O 4.57%, CC(C)(Oc1ccc(C2CC2(Cl)Cl)cc1)C(=O)O (stereo not given) 1.41%, CCCn1c(=O)c2[nH]c(-c3ccc(S(=O)(=O)O)cc3)nc2n(CCC)c1=O 1.25%, Cc1ccccc1N1CCN(S(=O)(=O)C[C@]23CCC(CC2NC(=O)[C@@H](N)CCS(C)(=O)=O)C3(C)C)CC1 (stereo not given in full) 3.4%, NC(=NCc1ccccc1)NC(=O)c1nc(Cl)c(N)nc1N -1.5%, COc1cc2nc(N3CC=[N+](C(=O)c4ccco4)CC3)nc(N)c2cc1OC 6.38%, CC(C)(C)c1cc(/C=C(\C#N)C(N)=S)cc(C(C)(C)C)c1O 35.4%, N#CC(Cc1ccc(O)c(O)c1)C(=O)N1CCc2ccccc21 (stereo not given) 0.886%, CC(C)(CO)Cc1cc(C(C)(C)C)c(O)c(C(C)(C)C)c1 -2.65%, NCCCC(=O)O -6.87%, O=C1N=C(O)CN1/N=C/c1ccc(-c2ccc([N+](=O)[O-])cc2)o1 4.87%, COC(=O)c1c(-c2cc(OC)c(OC)c(OC)c2)c2ccc(OCc3ccccn3)cc2c(=O)n1-c1ccc(N)cc1 2.92%, O=c1c(-c2ccc(O)cc2)coc2cc(O)ccc12 -7.57%, CN(C)CCC(c1ccccc1)c1ccccn1 (stereo not given) 7.99%, CC(C)Cc1ccc([C@H](C)C(=O)O)cc1 8.1%, O=C(O)CCCC[C@@H]1CCSS1 4.4%, O=C(O)C1CCCNC1 (stereo not given) -1.36%, CCCOC(=O)c1c(-c2ccccc2)nc(CC)c(C(=O)SCC)c1CCC 10.6%, CCCCCCCCCCCCCCCC(=O)NCCO 8.85%, COC(=O)c1c(C)[nH]c(C)c1C(=O)c1ccccc1Cc1ccccc1 0.163%, CC(=O)O[C@H]1C(=O)[C@@]2(C)C([C@H](OC(=O)c3ccccc3)[C@]3(O)C[C@H](OC(=O)[C@H](O)[C@@H](NC(=O)c4ccccc4)c4ccccc4)C(C)=C1C3(C)C)[C@]1(OC(C)=O)CO[C@@H]1C[C@@H]2O (stereo not given in full) 8.47%, Cn1cnc2c(NC3CCCC3)ncnc21 0.556%, CC1=C(C(=O)O)N2C(=O)[C@@H](NC(=O)C(N)c3ccccc3)[C@H]2SC1 (stereo not given in full) -0.964%, NC[C@@H]1O[C@H](C23CC4CC(CC(C4)C2)C3)Cc2c1ccc(O)c2O 0.204%, Nn1nnc2ccccc21 1.8%, CCCCCCCCCCCCCCSCC(=O)O 7.96%, NC/C=C\C(=O)O 3.63%, O=c1[nH]c(=O)n([C@H]2C[C@H](O)[C@@H](CO)O2)cc1Br 2.45%, CN=C(NC#N)Nc1ccc(C2=NNC(=O)CC2C)cc1 (stereo not given) -4.34%, C/C=C1\C(=O)CC2C3CCC4=CC(=O)CC[C@]4(C)C3CC[C@]12C (stereo not given in full) 0.131%
